Results published in PubChem BioAssay AID1159580 (chemical genetic matrix, 2015).
Values joined by “and” are separate entries in the source; they are usually repeats but may differ in a detail not shown here. Equal entries are not always repeated. Among all 5,500 compounds or so, about 2,000 (36%) were called active. Inconclusive results (about 18%) are left out. No stated cut-off is given here; in the data, active means normalized growth mostly below about 0.91 (no sharp cut-off); inconclusive means no clear call, values can overlap the other calls; inactive means mostly above about 0.92. Some of the results follow.

Test: chemical genetic growth profiling, strain panel (AID 1159580);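 further: tested at 20 µM; growth read once vehicle control cultures reached saturation at 30 °C; 1 = growth at the plate median or of vehicle wells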
Conditions: S. cerevisiae deletion strains, growth OD

Measured: normalized growth

NC[C@H](O)c1ccc(O)c(O)c1
inactive: locus YAL013W, strain DEP1, stronger effect = lower value 1.01 | locus YAL021C, strain ccr4, stronger effect = lower value 0.984 | locus YAL026C, strain drs2, stronger effect = lower value 0.99 | locus YAL030W, strain snc1, stronger effect = lower value 1.01 | locus YBL061C, strain skt5, stronger effect = lower value 1.01 | locus YBR009C, strain hhf1, stronger effect = lower value 1.01 | locus YBR021W, strain FUR4, stronger effect = lower value 1.01 | locus YBR023C, strain chs3, stronger effect = lower value 1.02 | locus YBR171W, strain sec66, stronger effect = lower value 0.996 | locus YBR229C, strain ROT2, stronger effect = lower value 1.01 | locus YBR231C, strain swc5, stronger effect = lower value 0.984 | locus YBR279W, strain paf1, stronger effect = lower value 1.02 | locus YCL011C, strain gbp2, stronger effect = lower value 0.999 | locus YCL016C, strain dcc1, stronger effect = lower value 1.02 | locus YCL029C, strain bik1, stronger effect = lower value 1.01 | locus YCL061C, strain MRC1, stronger effect = lower value 1.01 | locus YCL069W, strain vba3, stronger effect = lower value 0.991 | locus YCR088W, strain abp1, stronger effect = lower value 1.01 | locus YDL005C, strain med2, stronger effect = lower value 1 | locus YDL035C, strain GPR1, stronger effect = lower value 1.01 | locus YDL040C, strain nat1, stronger effect = lower value 1.01 | locus YDL074C, strain BRE1, stronger effect = lower value 0.986 | locus YDL101C, strain DUN1, stronger effect = lower value 1.01 | locus YDL134C, strain PPH21, stronger effect = lower value 1.02 | locus YDL185W, strain tfp1, stronger effect = lower value 1.01 | locus YDL192W, strain arf1, stronger effect = lower value 1.01 | locus YDR001C, strain nth1, stronger effect = lower value 1 | locus YDR069C, strain doa4, stronger effect = lower value 0.981 | locus YDR101C, strain arx1, stronger effect = lower value 1 | locus YDR137W, strain rgp1, stronger effect = lower value 1.06 | locus YDR150W, strain NUM1, stronger effect = lower value 1 | locus YDR159W, strain sac3, stronger effect = lower value 1.01 | locus YDR162C, strain NBP2, stronger effect = lower value 1 | locus YDR195W, strain ref2 1.01 | locus YDR297W, strain sur2, stronger effect = lower value 1.01 | locus YDR318W, strain mcm21, stronger effect = lower value 1.03 | locus YDR334W, strain swr1, stronger effect = lower value 0.984 | locus YDR335W, strain msn5, stronger effect = lower value 0.999 | locus YDR388W, stronger effect = lower value 1.02 | locus YDR392W, strain spt3, stronger effect = lower value 0.987 | locus YDR502C, strain sam2, stronger effect = lower value 1.02 | locus YEL003W, strain gim4, stronger effect = lower value 0.986 | locus YEL037C, strain rad23, stronger effect = lower value 0.986 | locus YEL061C, strain CIN8 (second series), stronger effect = lower value 0.985 | locus YEL061C, strain CIN8, stronger effect = lower value 1.01 | locus YER015W, strain faa2, stronger effect = lower value 0.99 | locus YER016W, strain bim1, stronger effect = lower value 1 | locus YER110C, stronger effect = lower value 1.02 | locus YER111C, strain swi4, stronger effect = lower value 0.98 | locus YER155C, strain BEM2 (second series), stronger effect = lower value 1 | locus YER155C, strain BEM2, stronger effect = lower value 1.02 | locus YER167W, strain BCK2, stronger effect = lower value 1.02 | locus YFR010W, strain ubp6, stronger effect = lower value 0.953 | locus YGL078C, strain dbp3, stronger effect = lower value 1.01 | locus YGL086W, strain mad1, stronger effect = lower value 0.991 | locus YGL167C, strain pmr1, stronger effect = lower value 1 | locus YGL173C, strain kem1, stronger effect = lower value 0.999 | locus YGL227W, strain vid30, stronger effect = lower value 1 | locus YGL240W, strain doc1, stronger effect = lower value 1.03 | locus YGL248W, strain PDE1, stronger effect = lower value 1.01 | locus YGL253W, strain hxk2, stronger effect = lower value 0.994 | locus YGR135W, strain pre9, stronger effect = lower value 0.998 | locus YGR252W, strain gcn5, stronger effect = lower value 0.958 | locus YHR013C, strain ard1, stronger effect = lower value 1 | locus YHR027C, strain rpn1, stronger effect = lower value 1 | locus YHR030C, strain SLT2, stronger effect = lower value 1.01 and 0.962 | locus YHR079C, strain IRE1 (second series), stronger effect = lower value 1.02 | locus YHR079C, strain IRE1, stronger effect = lower value 0.953 | locus YHR094C, strain hxt1, stronger effect = lower value 1.03 | locus YHR129C, strain ARP1, stronger effect = lower value 0.999 | locus YHR142W, strain chs7, stronger effect = lower value 0.978 | locus YHR200W, strain rpn10, stronger effect = lower value 1.02 | locus YIL066C, strain RNR3, stronger effect = lower value 1.01 | locus YIL073C, strain SPO22, stronger effect = lower value 1.03 | locus YIL125W, strain kgd1, stronger effect = lower value 1.01 | locus YIR030C, strain dcg1, stronger effect = lower value 1.02 | locus YJL092W, strain hpr5, stronger effect = lower value 1 | locus YJL095W, strain BCK1 (second series), stronger effect = lower value 1.01 | locus YJL095W, strain BCK1, stronger effect = lower value 0.994 and 0.971 | locus YJL115W, strain asf1, stronger effect = lower value 1 | locus YJL129C, strain trk1, stronger effect = lower value 0.952 | locus YJL134W, strain LCB3, stronger effect = lower value 1.01 | locus YJL154C, strain vps35, stronger effect = lower value 1 | locus YJL164C, strain tpk1, stronger effect = lower value 1.01 | locus YJL166W, strain qcr8, stronger effect = lower value 1.02 | locus YJL168C, strain set2, stronger effect = lower value 1.02 | locus YJL187C, strain SWE1 (second series), stronger effect = lower value 1.01 | locus YJL187C, strain SWE1, stronger effect = lower value 0.999 | locus YJR043C, strain POL32, stronger effect = lower value 1.02
